# FMDV antiviral: antivirals against foot and mouth disease virus; FMDV antiviral cell-based qHTS; Potency, µM (series often up to 57.9 µM), for inactives: at the top dose activity change, negative = inhibition, actives largely listed as inhibitors; hit rate 1.2% among 410,000; AID 1159524; calls by dose curve; tested in HEK293T cells; further: read-out not given here; potency means the concentration at half of the fitted maximal effect; nearly all actives have a fitted effect of over 45% in size
# Vaccinia Venus: inhibitors of vaccinia virus (Venus reporter). Vaccinia virus Venus reporter expression, fluorescence. Potency, µM (top dose mostly 36.5 µM), for the others: at the highest dose activity change, negative = inhibition, actives largely listed as inhibitors. hit rate 0.46% among 330,000. AID 720580; calls by dose curve; tested in A549 cells; further: potency means the concentration at half of the fitted maximal effect; nearly all actives have a fitted effect of over 30% in size
# Lassa entry inh: inhibitors of Lassa virus binding or cell entry | hit rate 1.2% among 300,000 | Potency, µM (titrated, usually from 37.9 µM), for inactives: at the highest dose activity change, negative = inhibition, actives largely listed as inhibitors | Lassa virus pseudotype entry inhibition, cell reporter; calls by dose curve; tested in HEK293 cells; further: potency means the concentration at half of the fitted maximal effect; nearly all actives have a fitted effect of over 50% in size
# MARV entry inh: blocks Marburg virus binding to or entry into cells; Marburg virus pseudotyped entry inhibition, cell reporter; Potency, µM (top dose mostly 37.8 µM), without a hit: at the highest dose activity change, negative = inhibition, most hits filed as inhibitors; hit rate 1.8% among 300,000; AID 540276; calls by dose curve; tested in HEK293 cells; further: potency means the concentration at half of the fitted maximal effect
# Vaccinia mCherry: vaccinia inhibition (mCherry reporter) | Vaccinia virus mCherry reporter infection, fluorescence | Potency, µM (titrated, usually from 36.5 µM), without a hit: at the top dose activity change, negative = inhibition, most hits filed as inhibitors | hit rate 0.63% among 310,000 | AID 720579; calls by dose curve; tested in A549 cells; further: potency means the concentration at half of the fitted maximal effect; nearly all actives have a fitted effect of over 35% in size
# HCMV antiviral: inhibitors of human cytomegalovirus; HFF cells, HCMV-luciferase reporter, 72 h; stronger effect = lower value; activity change, negative = inhibition, % at 57.5 µM; hit rate 4.5% among 410,000; AID 1259415; in the data active means activity change below about -60%; inconclusive means no clear call, values can overlap the other calls; inactive means above about -39%
#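 HFF cells seeded 16 h at 37C, treated with compounds, infected with luciferase-reporter HCMV at MOI 1 PFU/cell; luciferase read at 72 h post infection, normalized to buffer-only and Salinomycin controls.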
# Starred values were filed as active, the others as inactive; i = inactive; ? = inconclusive; · = no result shown; [ ] = another dose, or the depositor's remark. Rows were chosen to be rich in hits. Some 6.5% of all compounds tested hit in one or more screens of this group. On the % scale 0 is the no-effect control and ±100 the full control effect.
SMILES,FMDV antiviral,Vaccinia Venus,Lassa entry inh,MARV entry inh,Vaccinia mCherry,HCMV antiviral
Nc1nc2ccccc2n1Cc1ccc(Cl)c(Cl)c1,?,-29.9%,2.3%[46.1 µM],10µM*,?,18.2
c1ccc(C(c2ccccc2)N2CCN(c3nc4ccccc4n4cnnc34)CC2)cc1,28.2µM*,-17.3%,?,?,-7.0%,-99.1*
CCCC(C(=O)NC1CCCC1)N(C(=O)Cn1nnc(-c2ccc(C)o2)n1)C1CCCC1 (stereo not given),-12.7%,·,?,25.9µM*,·,8.1
O=C(COC(=O)C1=COCCO1)NCc1ccc(Cl)cc1Cl,-10.0%,-3.2%,·,·,-2.7%,-60.6*
C=CS(=O)(=O)N(Cc1ccccc1Br)[C@H](CO)Cc1ccccc1,?,1.12µM*,·,·,?,-20.5
CSc1ccccc1C(=O)Nc1ccc(S(=O)(=O)NC2=NCCCCC2)cc1,10.7%,·,·,·,·,0.0
O=S1(=O)N(CCN2CC=C(c3c[nH]c4cc(F)ccc34)CC2)c2cccc3c2N1CCC3,0.0%,-11.9%,?,?,i,-80.2*
C/C(=N\NC(=O)c1ccccc1Cl)c1ccccn1,29.9%,?,·,·,?,-96.7*
CCOC(=O)c1c(NC(=S)N2CCN(C)CC2)sc(C)c1-c1ccccc1,-7.6%,-8.6%,8.91µM*,?,-10.6%,?
CC(=O)c1ccc(NC(=O)Cn2c(-n3nc(C)cc3C)nc(C)cc2=O)cc1,-2.8%,-7.1%,-11.6%[46.1 µM],·,-19.5%,0.0
COc1ccc(NC(=S)NC(=O)c2ccccc2)cn1,40.9%,·,·,·,·,43.1
CC(=O)Nc1ccc2nc(SCCOc3ccccc3Cl)sc2c1,10.0%,-19.6%,-12.0%[46.1 µM],?,?,-80.4*
Cc1ccc2nc(NC(=O)C3CCN(S(=O)(=O)c4cccs4)CC3)sc2c1,?,·,10.3µM*,?,·,-93.8*
C=CCN1C(=O)NC(=O)/C(=C/C=C/c2ccccc2)C1=O,?,20.6%,17.5%,17.2%,-13.3%,-112.0*
CCCCc1nc2c(c3c1C[C@H](C)OC3)CN(C(=O)Cc1cccc(OC)c1)CC2,·,·,·,1.7%[14.2 µM],·,·
Oc1ccc2c(c1)[C@H]1CCC[C@]1(N1CCOCC1)O2,·,·,·,22.1%,·,·
COC(=O)C1=C(C(=O)OC)[C@@H]2N(CC=C(C)C)c3ccccc3[C@@]23CCC(=O)N(CCc2ccccn2)C3=N1,·,·,·,12.0%[14.2 µM],·,·
O=c1[nH]c(NC2CCCCC2)nnc1Cc1ccccc1,29.8%,·,9.1%,-0.1%,·,-4.7
CCN(CC)S(=O)(=O)c1cc(NC(=O)Cc2ccc(S(=O)(=O)N3CCOCC3)s2)ccc1Cl,31.6µM*,·,·,·,·,-99.4*
O=C(Nc1cccnc1)Nc1cc(Cl)cc(Cl)c1,?,?,0.5%,-14.8%,-26.6%,-60.9*
O=C1C(C=Nc2ccc(F)cc2)=C(O)c2ccccc21,-52.2%,-1.8%,?,8.8%[46.1 µM],-3.2%,12.8
N=c1c2c(-c3ccccc3)c(-c3ccccc3)n(Cc3ccco3)c2ncn1CCO,?,?,?,?,-27.2%,-5.3
CCCC[C@]12Cc3cc(OC)c(OC)cc3[C@H](O1)C1=C(CC3(CCCCC3)OC1=O)O2,·,·,·,-24.0%[14.2 µM],·,·
O=C(NCCc1ccccc1)C(=O)NCC1CCCN1S(=O)(=O)c1ccccc1 (stereo not given),-19.4%,?,?,11.2µM*,?,-28.4
Cc1ccc(C)c(S(=O)(=O)c2nnn3c2nc(Nc2ccc(C)c(C)c2)c2sccc23)c1,-5.1%,-19.7%,-3.7%[46.1 µM],·,-15.1%,2.9
SMILES,FMDV antiviral,Vaccinia Venus,Lassa entry inh,MARV entry inh,Vaccinia mCherry,HCMV antiviral
CCCCCn1c(CCCNC(=O)c2cccc(C)c2)nc2ccccc21,?,?,?,-17.9%[46.1 µM],-20.6%,-85.1*
CN(C)c1ncc2nc(-c3ccc(F)cc3)c(=O)n(C[C@H]3CCCO3)c2n1,-5.2%,·,·,·,·,·
COc1cc(OC)c2c(-c3ccccc3)cc(=O)oc2c1C(CC(=O)N1CCOCC1)c1ccc(N(C)C)cc1 (stereo not given),35.0%,-20.1%,·,·,-9.7%,7.2
COc1cccc(-c2cc3c(Nc4cccc(F)c4)nccc3[nH]2)c1,·,·,·,·,·,22.6
CCNC(=S)Nc1ccc(C)c(S(=O)(=O)Nc2ccccc2OC)c1,43.6%,-7.3%,10.1%,-24.5%[46.1 µM],-8.5%,15.1
CCNC(=S)NNC(=O)c1ccccn1,-10.5%,?,?,?,?,51.3

# High-throughput results from PubChem BioAssay.
